Among the data in paper PMC7862700, “An all-to-all approach to the identification of sequence-specific readers for epigenetic DNA modifications on cytosine” are binding signal values, retold here.

Holding throughout (test): DAPPL (digital affinity profiling via proximity ligation, sequencing); 10 mM Tris-HCl pH 7.5, 50 mM NaCl, 1 mM DTT, 4% glycerol, room temperature, 30 min; GST-TFs on glutathione beads, 16-mer random dsDNA library, 0.1% formaldehyde crosslink after washing; high values mean tight binding
For one assay, the target named is T1, FEV (Homo sapiens, UniProt Q99581 1-238).
T1 sequence: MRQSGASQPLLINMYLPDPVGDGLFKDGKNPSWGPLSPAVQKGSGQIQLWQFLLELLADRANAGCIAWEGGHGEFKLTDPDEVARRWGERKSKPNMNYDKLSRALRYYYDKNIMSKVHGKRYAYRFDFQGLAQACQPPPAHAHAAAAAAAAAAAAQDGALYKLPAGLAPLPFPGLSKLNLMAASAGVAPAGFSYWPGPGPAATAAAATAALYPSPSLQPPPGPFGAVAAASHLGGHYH
The following applies: protein: recombinant; tags: N-terminal GST; dsDNA, one strand shown. The procedure, abridged:
(§1)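 In yeast, human transcription factors were expressed with a GST fusion, then pulled down on glutathione beads and given DNA barcodes. Pooled with a tag-only sample, they were exposed to 200 nmole of a 16-mer random double-stranded DNA library (Tris/NaCl/DTT/glycerol buffer, room temperature, 30 min), washed, crosslinked with 0.1% formaldehyde, proximity-ligated using BsaI/T4 ligase for 1 h at 37 °C, PCR-amplified and read on an Illumina NextSeq500. Each hexamer's frequency of reads for a factor, divided by the matching frequency for the tag-only sample, gives the binding signal.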

The next assay has as its target ETV5 (Homo sapiens, UniProt P41161 1-510). The following applies: protein: recombinant; tags: N-terminal GST; dsDNA, one strand shown. The procedure, abridged: as §1
The target in a further assay is HSF1 (Homo sapiens, UniProt Q00613 1-529). The following applies: protein: recombinant; tags: N-terminal GST; chain copies: 3; dsDNA, one strand shown. The procedure, abridged:
as §1

The target of a further assay is T2, SPIC (Homo sapiens, UniProt Q8N5J4 1-248).
T2 sequence: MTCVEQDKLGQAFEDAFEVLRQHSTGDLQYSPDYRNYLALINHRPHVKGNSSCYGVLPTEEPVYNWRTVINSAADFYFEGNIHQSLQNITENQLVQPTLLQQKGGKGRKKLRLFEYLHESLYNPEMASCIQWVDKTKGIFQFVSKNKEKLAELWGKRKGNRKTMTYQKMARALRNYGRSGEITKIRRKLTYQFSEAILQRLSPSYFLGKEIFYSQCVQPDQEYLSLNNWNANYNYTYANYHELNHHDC
The following applies: protein: recombinant; tags: N-terminal GST; dsDNA, one strand shown. The procedure, abridged:
as §1

A further assay addresses ELF4 (Homo sapiens, UniProt Q99607 1-663). The following applies: protein: recombinant; tags: N-terminal GST; dsDNA, one strand shown. The procedure, abridged: as §1
For another assay, the target named is T3, ELK4 (Homo sapiens, UniProt P28324-2 1-405).
T3 sequence: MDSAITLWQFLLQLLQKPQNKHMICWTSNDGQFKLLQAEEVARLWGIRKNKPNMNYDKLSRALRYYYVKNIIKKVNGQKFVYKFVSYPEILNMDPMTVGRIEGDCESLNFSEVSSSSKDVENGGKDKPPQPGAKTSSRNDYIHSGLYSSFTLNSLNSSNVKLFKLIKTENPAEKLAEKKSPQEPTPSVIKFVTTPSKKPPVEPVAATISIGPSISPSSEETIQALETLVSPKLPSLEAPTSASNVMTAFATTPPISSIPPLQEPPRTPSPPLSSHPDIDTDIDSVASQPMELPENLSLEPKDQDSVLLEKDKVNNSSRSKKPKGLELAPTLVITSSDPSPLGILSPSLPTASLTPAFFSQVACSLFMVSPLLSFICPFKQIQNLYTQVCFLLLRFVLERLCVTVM
The following applies: protein: recombinant; tags: N-terminal GST; dsDNA, one strand shown. The procedure, abridged: as §1

A further assay has as its target T4, ETV2 (Homo sapiens, UniProt O00321 1-342).
T4 sequence: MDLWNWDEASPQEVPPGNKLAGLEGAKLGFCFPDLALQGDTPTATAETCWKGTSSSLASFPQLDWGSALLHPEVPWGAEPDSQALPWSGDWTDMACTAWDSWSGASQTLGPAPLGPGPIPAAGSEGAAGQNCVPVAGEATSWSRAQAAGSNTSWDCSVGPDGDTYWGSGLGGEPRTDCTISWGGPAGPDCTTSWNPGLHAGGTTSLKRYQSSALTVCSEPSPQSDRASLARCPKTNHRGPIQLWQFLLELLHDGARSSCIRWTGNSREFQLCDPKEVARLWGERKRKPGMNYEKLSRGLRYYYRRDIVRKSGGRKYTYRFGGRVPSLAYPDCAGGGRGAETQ
The following applies: protein: recombinant; tags: N-terminal GST; dsDNA, one strand shown. The procedure, abridged: as §1

The target of the next assay is T5, ELF3 (Homo sapiens, UniProt P78545 1-371).
T5 sequence: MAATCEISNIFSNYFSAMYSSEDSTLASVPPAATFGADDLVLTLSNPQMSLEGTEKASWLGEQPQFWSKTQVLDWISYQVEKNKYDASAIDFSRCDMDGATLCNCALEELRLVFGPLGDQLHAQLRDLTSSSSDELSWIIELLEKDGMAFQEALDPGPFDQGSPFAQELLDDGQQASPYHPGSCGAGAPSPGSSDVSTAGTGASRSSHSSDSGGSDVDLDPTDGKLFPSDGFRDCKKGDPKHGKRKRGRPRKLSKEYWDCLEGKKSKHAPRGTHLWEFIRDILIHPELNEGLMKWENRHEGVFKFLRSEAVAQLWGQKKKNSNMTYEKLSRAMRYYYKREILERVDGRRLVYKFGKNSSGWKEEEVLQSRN
The following applies: protein: recombinant; tags: N-terminal GST; dsDNA, one strand shown. The procedure, abridged:
as §1

The target of another assay is CRX (Homo sapiens, UniProt O43186 1-299). The following applies: protein: recombinant; tags: N-terminal GST; dsDNA, one strand shown. The procedure, abridged: as §1
Chain of CRX (O43186 whole entry): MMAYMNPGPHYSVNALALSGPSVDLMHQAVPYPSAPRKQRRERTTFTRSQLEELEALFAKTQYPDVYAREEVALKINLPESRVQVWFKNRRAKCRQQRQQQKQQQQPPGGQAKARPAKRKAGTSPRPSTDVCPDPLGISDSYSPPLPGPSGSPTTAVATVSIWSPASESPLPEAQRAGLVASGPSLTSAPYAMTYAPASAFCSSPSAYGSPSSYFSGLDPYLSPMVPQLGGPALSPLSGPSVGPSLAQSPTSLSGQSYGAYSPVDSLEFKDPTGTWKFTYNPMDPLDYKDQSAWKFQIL
A further assay addresses ETV1 (Homo sapiens, UniProt P50549 1-477). The following applies: protein: recombinant; tags: N-terminal GST; dsDNA, one strand shown. The procedure, abridged: as §1
The target of the next assay is T6, ERF (Homo sapiens, UniProt P50548 1-548).
T6 sequence: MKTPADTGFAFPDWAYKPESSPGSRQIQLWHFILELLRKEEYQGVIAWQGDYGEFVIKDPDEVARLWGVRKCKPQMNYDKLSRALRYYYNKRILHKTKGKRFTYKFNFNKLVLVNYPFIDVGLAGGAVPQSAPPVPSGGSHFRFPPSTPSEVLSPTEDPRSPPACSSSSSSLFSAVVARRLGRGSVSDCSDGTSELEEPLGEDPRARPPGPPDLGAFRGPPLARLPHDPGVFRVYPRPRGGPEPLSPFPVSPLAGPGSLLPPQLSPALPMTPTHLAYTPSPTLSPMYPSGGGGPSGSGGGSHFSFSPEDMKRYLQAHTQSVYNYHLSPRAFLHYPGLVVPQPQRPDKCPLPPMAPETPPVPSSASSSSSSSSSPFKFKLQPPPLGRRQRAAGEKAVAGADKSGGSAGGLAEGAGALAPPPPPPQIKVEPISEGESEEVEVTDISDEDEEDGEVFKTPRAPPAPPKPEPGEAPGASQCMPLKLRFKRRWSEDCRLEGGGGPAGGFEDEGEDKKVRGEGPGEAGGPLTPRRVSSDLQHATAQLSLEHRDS
The following applies: protein: recombinant; tags: N-terminal GST; dsDNA, one strand shown. The procedure, abridged: as §1

For another assay, the target named is T7, ETV3L (Homo sapiens, UniProt Q6ZN32 1-361).
T7 sequence: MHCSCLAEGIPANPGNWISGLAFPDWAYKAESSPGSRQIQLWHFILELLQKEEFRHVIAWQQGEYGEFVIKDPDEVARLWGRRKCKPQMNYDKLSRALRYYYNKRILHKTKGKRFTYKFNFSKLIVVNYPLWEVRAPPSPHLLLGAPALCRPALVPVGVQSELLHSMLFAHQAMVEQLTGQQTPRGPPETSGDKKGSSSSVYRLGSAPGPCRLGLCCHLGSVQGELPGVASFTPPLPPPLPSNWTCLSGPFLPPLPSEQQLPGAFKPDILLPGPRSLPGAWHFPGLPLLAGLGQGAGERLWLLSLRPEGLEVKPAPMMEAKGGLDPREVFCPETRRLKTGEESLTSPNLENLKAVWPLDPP
The following applies: protein: recombinant; tags: N-terminal GST; dsDNA, one strand shown. The procedure, abridged:
as §1

The next assay concerns the target T8, ETS2 (Homo sapiens, UniProt P15036 1-469).
T8 sequence: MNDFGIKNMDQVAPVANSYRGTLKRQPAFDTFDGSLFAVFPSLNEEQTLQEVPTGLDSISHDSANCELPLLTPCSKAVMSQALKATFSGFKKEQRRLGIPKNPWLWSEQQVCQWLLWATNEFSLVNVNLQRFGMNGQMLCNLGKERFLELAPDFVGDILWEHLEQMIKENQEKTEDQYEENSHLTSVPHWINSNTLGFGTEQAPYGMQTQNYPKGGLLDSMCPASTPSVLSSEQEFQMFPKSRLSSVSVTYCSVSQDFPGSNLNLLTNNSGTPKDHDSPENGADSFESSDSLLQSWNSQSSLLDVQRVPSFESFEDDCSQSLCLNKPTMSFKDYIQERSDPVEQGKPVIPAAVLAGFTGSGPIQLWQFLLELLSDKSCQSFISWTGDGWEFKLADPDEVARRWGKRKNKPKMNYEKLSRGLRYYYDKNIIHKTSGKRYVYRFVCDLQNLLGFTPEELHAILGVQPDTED
The following applies: protein: recombinant; tags: N-terminal GST; dsDNA, one strand shown. The procedure, abridged: as §1

For the next assay, the target named is T9, SPDEF (Homo sapiens, UniProt O95238 1-335).
T9 sequence: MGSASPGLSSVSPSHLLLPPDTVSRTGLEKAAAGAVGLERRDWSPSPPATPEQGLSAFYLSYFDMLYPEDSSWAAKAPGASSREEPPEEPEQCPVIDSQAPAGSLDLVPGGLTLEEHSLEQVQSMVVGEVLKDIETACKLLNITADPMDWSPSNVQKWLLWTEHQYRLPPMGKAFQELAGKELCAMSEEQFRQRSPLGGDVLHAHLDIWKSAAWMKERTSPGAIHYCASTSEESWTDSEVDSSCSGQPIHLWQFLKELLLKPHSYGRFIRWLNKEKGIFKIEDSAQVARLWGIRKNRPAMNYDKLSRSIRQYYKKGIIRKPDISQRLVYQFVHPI
The following applies: protein: recombinant; tags: N-terminal GST; dsDNA, one strand shown. The procedure, abridged: as §1

Another assay deals with T10, ETV7 (Homo sapiens, UniProt Q9Y603 1-341).
T10 sequence: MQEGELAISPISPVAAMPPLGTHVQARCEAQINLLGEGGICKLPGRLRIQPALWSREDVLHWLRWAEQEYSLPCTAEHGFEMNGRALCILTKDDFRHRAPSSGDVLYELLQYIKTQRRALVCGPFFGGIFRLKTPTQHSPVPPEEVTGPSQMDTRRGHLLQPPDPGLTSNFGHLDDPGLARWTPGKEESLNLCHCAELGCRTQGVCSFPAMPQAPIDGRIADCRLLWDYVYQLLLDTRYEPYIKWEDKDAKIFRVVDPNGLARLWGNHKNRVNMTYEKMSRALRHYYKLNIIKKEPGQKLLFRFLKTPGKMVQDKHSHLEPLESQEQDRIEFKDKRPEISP
The following applies: protein: recombinant; tags: N-terminal GST; dsDNA, one strand shown. The procedure, abridged:
as §1

Another assay concerns the target T11, ELF5 (Homo sapiens, UniProt Q9UKW6-2 1-255).
T11 sequence: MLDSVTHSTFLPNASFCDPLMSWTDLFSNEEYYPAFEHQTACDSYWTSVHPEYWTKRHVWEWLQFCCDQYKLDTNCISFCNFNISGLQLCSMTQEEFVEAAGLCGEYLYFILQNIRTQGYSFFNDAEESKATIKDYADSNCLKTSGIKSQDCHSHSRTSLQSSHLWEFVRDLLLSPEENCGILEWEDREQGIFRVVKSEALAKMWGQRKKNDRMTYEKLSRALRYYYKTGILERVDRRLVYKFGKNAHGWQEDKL
The following applies: protein: recombinant; tags: N-terminal GST; dsDNA, one strand shown. The procedure, abridged:
as §1

In another assay the target is T12, ETV3 (Homo sapiens, UniProt P41162-2 1-143).
T12 sequence: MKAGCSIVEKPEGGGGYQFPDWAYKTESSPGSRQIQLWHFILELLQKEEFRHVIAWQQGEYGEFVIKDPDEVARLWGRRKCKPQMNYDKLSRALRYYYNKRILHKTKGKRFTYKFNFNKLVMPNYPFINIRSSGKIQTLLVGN
The following applies: protein: recombinant; tags: N-terminal GST; dsDNA, one strand shown. The procedure, abridged: as §1

A further assay deals with ETV6 (Homo sapiens, UniProt P41212 1-452). The following applies: protein: recombinant; tags: N-terminal GST; dsDNA, one strand shown. The procedure, abridged:
as §1

Chain of HSF1 (Q00613 whole entry): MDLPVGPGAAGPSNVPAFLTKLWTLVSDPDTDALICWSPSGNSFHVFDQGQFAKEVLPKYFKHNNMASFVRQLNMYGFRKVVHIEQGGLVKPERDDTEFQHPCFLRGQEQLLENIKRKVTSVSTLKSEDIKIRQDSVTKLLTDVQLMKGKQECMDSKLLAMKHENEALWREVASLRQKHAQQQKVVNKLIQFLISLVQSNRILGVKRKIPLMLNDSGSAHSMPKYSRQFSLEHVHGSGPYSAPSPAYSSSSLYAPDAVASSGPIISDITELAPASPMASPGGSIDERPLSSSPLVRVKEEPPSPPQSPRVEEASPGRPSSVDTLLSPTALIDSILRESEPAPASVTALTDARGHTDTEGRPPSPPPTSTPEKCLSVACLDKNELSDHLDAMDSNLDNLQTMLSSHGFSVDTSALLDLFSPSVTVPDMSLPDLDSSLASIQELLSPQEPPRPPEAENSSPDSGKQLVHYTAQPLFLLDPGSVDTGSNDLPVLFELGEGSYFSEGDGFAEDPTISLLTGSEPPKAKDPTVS
Chain of ETV5 (P41161 whole entry): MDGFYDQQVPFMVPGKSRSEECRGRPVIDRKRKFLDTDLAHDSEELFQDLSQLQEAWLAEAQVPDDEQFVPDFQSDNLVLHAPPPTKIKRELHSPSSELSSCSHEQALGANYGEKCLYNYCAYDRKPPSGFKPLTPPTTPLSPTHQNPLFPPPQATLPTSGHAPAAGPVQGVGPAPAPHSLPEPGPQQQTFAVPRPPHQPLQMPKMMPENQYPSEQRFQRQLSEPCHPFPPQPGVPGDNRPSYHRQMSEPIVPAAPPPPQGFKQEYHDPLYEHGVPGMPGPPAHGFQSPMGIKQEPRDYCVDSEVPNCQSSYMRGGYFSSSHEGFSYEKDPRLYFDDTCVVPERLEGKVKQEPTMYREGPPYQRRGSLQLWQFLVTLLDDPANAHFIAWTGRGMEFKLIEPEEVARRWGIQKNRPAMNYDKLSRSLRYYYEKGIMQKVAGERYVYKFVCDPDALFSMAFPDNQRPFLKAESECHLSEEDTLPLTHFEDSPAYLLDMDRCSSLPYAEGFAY
Chain of ELF4 (Q99607 whole entry): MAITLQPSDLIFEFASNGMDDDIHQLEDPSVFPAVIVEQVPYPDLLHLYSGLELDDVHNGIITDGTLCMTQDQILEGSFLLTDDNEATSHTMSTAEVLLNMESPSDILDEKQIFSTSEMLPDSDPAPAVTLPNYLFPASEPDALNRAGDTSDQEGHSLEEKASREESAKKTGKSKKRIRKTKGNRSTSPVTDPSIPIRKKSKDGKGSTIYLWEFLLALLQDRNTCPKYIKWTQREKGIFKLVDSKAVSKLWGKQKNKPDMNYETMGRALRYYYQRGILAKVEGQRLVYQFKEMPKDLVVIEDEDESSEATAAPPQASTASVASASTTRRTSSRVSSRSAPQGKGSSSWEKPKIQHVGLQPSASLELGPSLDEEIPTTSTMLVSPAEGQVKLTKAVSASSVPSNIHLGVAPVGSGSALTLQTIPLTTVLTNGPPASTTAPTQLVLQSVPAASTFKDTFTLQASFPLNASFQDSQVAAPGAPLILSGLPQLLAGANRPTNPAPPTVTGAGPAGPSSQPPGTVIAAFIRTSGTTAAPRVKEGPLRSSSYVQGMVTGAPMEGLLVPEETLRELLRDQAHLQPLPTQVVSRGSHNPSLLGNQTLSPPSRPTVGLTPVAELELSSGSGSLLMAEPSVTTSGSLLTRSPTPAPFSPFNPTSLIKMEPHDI
Chain of ETV6 (P41212 whole entry): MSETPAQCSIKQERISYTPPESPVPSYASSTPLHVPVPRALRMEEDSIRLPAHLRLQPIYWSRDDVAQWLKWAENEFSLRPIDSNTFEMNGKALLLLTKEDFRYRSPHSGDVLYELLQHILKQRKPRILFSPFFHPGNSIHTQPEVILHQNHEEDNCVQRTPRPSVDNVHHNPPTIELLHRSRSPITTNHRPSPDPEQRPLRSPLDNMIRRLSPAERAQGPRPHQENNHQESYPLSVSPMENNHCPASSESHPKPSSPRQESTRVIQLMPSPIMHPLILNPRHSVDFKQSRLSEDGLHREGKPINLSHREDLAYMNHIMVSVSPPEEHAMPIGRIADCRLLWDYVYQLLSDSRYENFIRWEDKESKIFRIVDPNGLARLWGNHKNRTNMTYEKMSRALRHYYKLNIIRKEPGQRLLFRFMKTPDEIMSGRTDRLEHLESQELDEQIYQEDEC
Chain of ETV1 (P50549 whole entry): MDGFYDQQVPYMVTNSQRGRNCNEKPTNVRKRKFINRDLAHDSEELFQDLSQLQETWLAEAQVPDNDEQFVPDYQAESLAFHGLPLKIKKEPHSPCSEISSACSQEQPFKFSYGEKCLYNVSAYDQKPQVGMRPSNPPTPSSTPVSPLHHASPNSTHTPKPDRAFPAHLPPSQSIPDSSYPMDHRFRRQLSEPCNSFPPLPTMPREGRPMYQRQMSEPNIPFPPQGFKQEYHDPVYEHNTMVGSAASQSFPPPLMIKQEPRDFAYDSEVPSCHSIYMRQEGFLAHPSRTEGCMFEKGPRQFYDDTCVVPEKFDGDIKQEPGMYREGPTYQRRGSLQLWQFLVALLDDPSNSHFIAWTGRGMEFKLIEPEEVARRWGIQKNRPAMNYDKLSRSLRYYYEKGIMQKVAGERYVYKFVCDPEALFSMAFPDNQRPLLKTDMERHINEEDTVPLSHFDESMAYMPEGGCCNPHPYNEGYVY

As for CCTAAA, the binding signal is 1.27 fold enrichment (6-mer frequency, TF over GST control) with FEV; 1.33 fold enrichment (6-mer frequency, TF over GST control) with ETV5; 1.37 fold enrichment (6-mer frequency, TF over GST control) with HSF1; 1.32 fold enrichment (6-mer frequency, TF over GST control) with SPIC; 1.35 fold enrichment (6-mer frequency, TF over GST control) in the assay with ELF4; 1.29 fold enrichment (6-mer frequency, TF over GST control) in the assay with ELK4. Further, the binding signal in the assay with ETV2 is 1.25 fold enrichment (6-mer frequency, TF over GST control); with ELF3, 1.4 fold enrichment (6-mer frequency, TF over GST control); with CRX, 1.61 fold enrichment (6-mer frequency, TF over GST control); in the assay with ETV1, 1.31 fold enrichment (6-mer frequency, TF over GST control); with ERF, 1.4 fold enrichment (6-mer frequency, TF over GST control); with ETV3L, 1.32 fold enrichment (6-mer frequency, TF over GST control). Moreover, the binding signal in the assay with ETS2 is 1.33 fold enrichment (6-mer frequency, TF over GST control); with SPDEF, 1.32 fold enrichment (6-mer frequency, TF over GST control); in the assay with ETV7 it was 1.34 fold enrichment (6-mer frequency, TF over GST control); with ELF5, 1.27 fold enrichment (6-mer frequency, TF over GST control); in the assay with ETV3 it was 1.28 fold enrichment (6-mer frequency, TF over GST control); in the assay with ETV6 it was 1.25 fold enrichment (6-mer frequency, TF over GST control).
